Our source for the Potency values is PubChem BioAssay (Tox21).

“And” between values parts separate entries of the source, which are not always exact repeats. Identical values can stand only once. Records with an inconclusive call do not appear. Some structures have more than one record in an assay (separate samples or runs), and their calls can disagree. The source made the active and inactive calls. Unless noted, the call rests on the fitted dose curve; in most records, active means well fitted curve in the direction sought with a large enough effect in the repeat runs; inconclusive means weak or mixed curves; inactive means no such curve, though single readings can be large; an effect the other way counts as inactive or inconclusive.

The nature of test [1]: qHTS assay for small molecules that induce genotoxicity in human embryonic kidney cells expressing luciferase-tagged ATAD5 (AID 651632). Further: nearly all actives have a fitted effect of over 15% in size. In a few lines: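 Increased luciferase signal from ATAD5-tagged reporter cells indicates DNA-damage-driven ATAD5 induction. HEK293T cells are treated for 16 hr at 37C before detection with Amplite.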
On the technique in general: In qHTS, concentration-response curves come from the screen itself.

Test [2] in a line: qHTS assay for small molecule agonists of the p53 signaling pathway - cell viability (AID 651633; calls by dose curve; further: nearly all actives have a fitted effect of over 30% in size; further: potency means the concentration at half of the fitted maximal effect). In a few lines: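 p53RE-bla cells, seeded at 4,000 per well and rested 5 h at 37 C/5% CO2, received compounds in DMSO for 16 h at 37 C. CellTiter-Glo was then added, and luminescence was read after 30 min at room temperature to gauge cytotoxicity.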
The nature of test [3]: qHTS assay for small molecules that induce genotoxicity in human embryonic kidney cells expressing luciferase-tagged ATAD5 - cell viability (AID 651634; calls by dose curve; further: nearly all actives have a fitted effect of over 25% in size; further: potency means the concentration at half of the fitted maximal effect). In a few lines:
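Cytotoxicity counterscreen in HEK293T cells bearing an ATAD5-luciferase reporter: live-cell protease activity measured by CellTiter-Fluor fluorescence after 15.5 hr compound exposure.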

Test [4] in a line: qHTS assay for small molecule disruptors of the mitochondrial membrane potential - cell viability (AID 720634; calls by dose curve; further: nearly all actives have a fitted effect of over 20% in size; further: potency means the concentration at half of the fitted maximal effect). In a few lines: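 After overnight attachment at 37 C, HepG2 cells received compound or DMSO vehicle for 1 hr. Viability is then taken from ATP-driven luminescence following a 30 min room-temperature CellTiter-Glo step.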
Test [5] can be described thus: qHTS assay for small molecule disruptors of the mitochondrial membrane potential (AID 720635). Further: potency means the concentration at half of the fitted maximal effect. In a few lines:
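HepG2 cells (2,000/well) attached overnight at 37C, then took compound for 1 hr at 37C, 5% CO2. Mito-MPS dye was added for 30 min; fluorescence was read at 490/535 nm (monomers) and 540/590 nm (aggregates).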

A short description of test [6]: qHTS assay to test for compound auto fluorescence at 590 nm (red) in HepG2 cells (AID 720674). In a few lines: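 Intrinsic compound fluorescence in the red window (Ex/Em 540/590 nm) is measured in attached HepG2 cells exposed for 1 hr, DMSO vehicle as baseline, benchmarked to Rose Bengal sodium.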
Test [7] can be described thus: qHTS assay to test for compound auto fluorescence at 535 nm (green) in HepG2 cells (AID 720675).
Test [8] in a line: qHTS assay to test for compound auto fluorescence at 460 nm (blue) in HEK293 cells (AID 720678). Further: potency means the concentration at half of the fitted maximal effect. In a few lines: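 Auto fluorescence in the blue band was quantified as triamterene equivalency. HEK293 cells were seeded at 2,000/well, dosed after a 4-5 hr attachment, and kept overnight at 37C before the 405/460 nm reading.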
Test [9] is described as follows: qHTS assay to test for compound auto fluorescence at 590 nm (red) in HEK293 cells (AID 720679). In a few lines:
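Autofluorescence equivalency to Rose Bengal sodium, 540/590nm, in HEK293 cells exposed overnight to 23 nL compound per well.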

The nature of test [10]: qHTS assay for small molecule agonists of the p53 signaling pathway (AID 651631; calls by dose curve; further: nearly all actives have a fitted effect of over 15% in size). In a few lines:
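Beta-lactamase reporter activity under p53 response elements was quantified in HCT-116 cells by FRET fluorescence, following 16 h incubation with test compounds at 37 °C and 2 h substrate development at room temperature.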
Tags describe the fitted curve by direction and shape or compound fluorescence and quenching.

For the compound `C=C(C)c1cccc(C(=C)C)c1`, the Potency result in [1], in [2], in test [3], in test [4], in test [5] and in [6] was “inactive” in each case. For the same compound, the Potency result in test [7], in test [8] and in test [9] was “inactive” throughout.

Turning to `CC(C)Cn1cnc2c(N)nc3ccccc3c21`, the Potency result in [1], in [2], in test [3], in test [4], in [5] and in test [6] was “inactive” each time. The Potency result in test [7], in test [8] and in test [9] was “inactive” each time.

Regarding `O=C(O)c1ccc2cc(C(=O)O)ccc2c1`, the Potency result in [1], in test [2], in [3], in test [4], in test [5] and in test [6] was “inactive” each time. Moreover, the Potency entry in test [7], in [8] and in test [9] was “inactive” each time.

Regarding `O=C(O)Cc1ccccc1Nc1c(Cl)cccc1Cl`, the Potency result in test [10], in test [3], in test [6], in test [7], in [8] and in test [9] was “inactive” throughout.

As for `CCn1c2ccccc2c2cc([N+](=O)[O-])ccc21`, the Potency result in test [1], in test [2], in test [3], in test [6], in test [7] and in test [8] was “inactive” each time. Further, in test [9], the Potency result was “inactive”. Moreover, the Potency in test [4] is 30.6 µM (active).

`O=C1c2ccccc2C(=O)N1SC1CCCCC1`: the Potency entry in [1], in test [3], in [6], in test [7], in test [8] and in [9] was “inactive” throughout. In addition, in test [2], the Potency is 68.5 µM (active) and inactive.

`C=C(C)C(=O)OCCCCCCCCCC`: the Potency entry in test [1], in [3], in [4], in test [6], in test [7] and in [8] was “inactive” each time. Moreover, in [9], the Potency entry is “inactive”.

Turning to `CCC(C)n1ncn(-c2ccc(N3CCN(c4ccc(OC[C@H]5CO[C@](Cn6cncn6)(c6ccc(Cl)cc6Cl)O5)cc4)CC3)cc2)c1=O` (some centres undefined), the Potency entry in test [1], in test [2], in test [4], in test [6], in [7] and in [8] was “inactive” in each case. In addition, the Potency entry in test [9] is “inactive”.

As for `C/C=C/C=C/COC(=O)C(C)C`, the Potency result in test [1], in test [3], in test [4], in test [6], in test [7] and in [8] was “inactive” in each case. Moreover, the Potency entry in [9] was “inactive”.

With `Cc1cc(-c2ccc(N=Nc3cc(S(=O)(=O)O)c4ccccc4c3N)c(C)c2)ccc1N=Nc1cc(S(=O)(=O)O)c2ccccc2c1N`, the Potency entry in [1], in [3], in test [4], in test [6], in test [7] and in [8] was “inactive” throughout. Also, the Potency result in [9] is “inactive”. In [5], the Potency was 12.3 µM (active).

`O=C(O)c1cc(O)c2ccccc2c1O`: the Potency result in test [1], in [3], in test [6], in test [7], in test [8] and in [9] was “inactive” in each case. Also, the Potency in [2] is 30.6 µM (active).

With `CC(C)(C)c1ccc(C(O)CCCN2CCC(C(O)(c3ccccc3)c3ccccc3)CC2)cc1` (centres undefined), the Potency entry in [1], in test [4], in [6], in test [7], in test [8] and in test [9] was “inactive” each time. The Potency in test [2] is 29.8 µM (active) and 18.8 µM (active).

Regarding `C#C[C@]1(OC(C)=O)CC[C@H]2[C@@H]3CCC4=C[C@@H](OC(C)=O)CC[C@@H]4[C@H]3CC[C@@]21C`, the Potency result in test [1], in [3], in [4], in [7], in [8] and in test [9] was “inactive” in each case. Also, the Potency was 29.8 µM (active) and inactive in test [2]; 13.3 µM (active) in test [5].

As for `CCCCCCCCCCCCOC(=O)c1ccc(O)cc1`, the Potency result in test [1], in test [2], in [3], in test [6], in [7] and in test [8] was “inactive” in each case. The Potency entry in [9] was “inactive”.

`COC1=C(OC)C(=O)C(CCCCCCCCCCO)=C(C)C1=O`: the Potency entry in test [1], in test [3], in [4], in [7], in test [8] and in test [9] was “inactive” each time. For the same compound, in test [2], the Potency was 29.8 µM (active).

`CC(N=C(NC#N)Nc1ccncc1)C(C)(C)C` (centres undefined): the Potency entry in test [1], in test [2], in test [3], in test [4], in test [6] and in test [7] was “inactive” each time. The Potency result in [8] and in test [9] was “inactive” throughout.

Consider `Cc1cc(=O)oc2cc(O)cc(O)c12`, for which the Potency entry in test [1], in test [2], in test [3], in test [4], in test [6] and in [7] was “inactive” in each case. In addition, the Potency entry in [9] was “inactive”. In test [8], the Potency is 39.8 µM [fluorescent] (active).

Take `Clc1ccnc(Cl)n1`: the Potency result in [1], in [2], in [3], in [4], in [6] and in test [7] was “inactive” in each case. Also, the Potency entry in test [8] and in test [9] was “inactive” in each case.

As to `Clc1sc(Cl)c(Cl)c1Cl`, the Potency entry in test [1], in [2], in test [3], in test [4], in test [6] and in test [7] was “inactive” each time. Also, the Potency result in test [8] and in test [9] was “inactive” in each case.

Regarding `[Cu+]`, the Potency result in test [1], in [2], in test [3], in [4], in [6] and in [7] was “inactive” throughout. Also, the Potency entry in test [8] and in test [9] was “inactive” throughout.

Consider `CNc1ccc([N+](=O)[O-])cc1`, for which the Potency result in test [1], in test [2], in [4], in test [6], in [7] and in test [8] was “inactive” throughout. Also, in test [9], the Potency entry was “inactive”. Moreover, in [3], the Potency is 61.3 µM (active).

As to `CC1(C)CCC[C@]2(C)[C@H]3CCO[C@]3(C)CC[C@@H]12`, the Potency entry in [1], in test [2], in [3], in [4], in [6] and in test [7] was “inactive” in each case. Also, the Potency result in test [8] and in [9] was “inactive” throughout.

As to `Nc1nc(N)nc(-c2cc(Cl)ccc2Cl)n1`, the Potency result in test [1], in test [2], in [3], in test [4], in [5] and in test [6] was “inactive” throughout. Further, the Potency entry in test [7], in [8] and in [9] was “inactive” in each case.

`Cc1cc(C(C#N)c2ccc(Cl)cc2)c(Cl)cc1NC(=O)c1cc(I)cc(I)c1O` (centres undefined): the Potency result in [1], in [6], in test [7], in test [8] and in test [9] was “inactive” in each case. Besides, in test [2], the Potency was 3.35 µM (active).
